Most compounds without a hit are left out; they make up all but 11% or so of the library.
Tau fluor counter = counter-screen for tau fibril formation inhibitors; tau K18 P301L Alexa594 fluorescence, heparin fibrillization; 0.93% of 280,000 active; Potency, µM (series often up to 57.7 µM), without a hit: at the top dose activity change, negative = decrease; note: potency is the fitted concentration of half-maximal effect; nearly all actives have a fitted effect of over 55% in size
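Human tau K18 P301L (15 uM unlabeled, 0.24 uM Alexa 594-labeled) in 100 mM sodium acetate pH 7 with 20 uM heparin, 6 hr at 37 C. ThT 30 uM added, 1 hr ambient; Alexa 594 FP and total fluorescence read at 555/632 nm.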
Tau ThT inhib = tau fibrillization inhibition (ThT binding) | recombinant tau K18 P301L, heparin-induced fibrillization, ThT fluorescence | P10636 | Potency, µM (titrated, usually from 57.4 µM), for the others: at the top dose activity, negative = inhibition, actives largely listed as inhibitors | 2.1% of 270,000 active | AID 1460; note: potency is the fitted concentration of half-maximal effect; nearly all actives have a fitted effect of over 55% in size
Target sequence (P10636 561-689 P618L limits assumed): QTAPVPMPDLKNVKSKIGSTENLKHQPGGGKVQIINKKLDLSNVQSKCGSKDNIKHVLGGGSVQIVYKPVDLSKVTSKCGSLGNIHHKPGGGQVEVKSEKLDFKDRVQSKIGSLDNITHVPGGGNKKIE
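K18 P301L tau (15 uM + 0.24 uM Alexa 594-tagged), heparin 20 uM, NaOAc pH 7, 6 h 37 C; ThT 30 uM, 1 h RT, ex 450/em 510 nm.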
G9a block = inhibitors of human histone lysine methyltransferase G9a; AID 504332; 8.8% of 350,000 active; G9a H3K9 monomethylation, AlphaScreen, 2 h; Potency, µM (highest dose often 102 µM), without a hit: top-dose activity, negative = inhibition, hits mostly inhibitors; Q96KQ7; note: potency is the fitted concentration of half-maximal effect; nearly all actives have a fitted effect of over 75% in size
Target sequence (Q96KQ7 913-1193 limits assumed): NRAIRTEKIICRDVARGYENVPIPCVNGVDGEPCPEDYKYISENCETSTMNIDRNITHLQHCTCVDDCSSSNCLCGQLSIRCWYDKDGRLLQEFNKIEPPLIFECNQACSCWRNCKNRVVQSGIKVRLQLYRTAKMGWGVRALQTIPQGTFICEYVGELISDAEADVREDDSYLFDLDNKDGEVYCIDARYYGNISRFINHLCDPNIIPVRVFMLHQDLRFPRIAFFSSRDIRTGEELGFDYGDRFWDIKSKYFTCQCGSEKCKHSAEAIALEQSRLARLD
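G9a (20 nM) preincubated 15 min RT with compounds, then 500 nM biotinylated H3K9 peptide and 20 uM SAM added; 2 h RT reaction. Monomethyl-H3K9 product detected by AlphaScreen with anti-H3K9me1 antibody, streptavidin donor and anti-rabbit IgG acceptor beads.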
FBPA coupling cs = coupling enzyme interference in Giardia aldolase counter-screen; activity change, negative = inhibition, % at 58.2 µM, hits read low; 0.67% of 290,000 active; AID 2472; coupling enzyme system counterscreen, AmpLite Red fluorescence; in the data active = activity change below about -30%
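Fluorescence at 525 nm excitation and 598 nm emission measured inhibition of the coupled detection system without aldolase. Compounds (at 57.5 uM final) were preincubated 10 min at room temperature with coupling enzyme reagent before a 20 min substrate/AmpLite Red step.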
Sfp inh = blocks B. subtilis Sfp PPTase activity; AID 1490; Biochemical Sfp PPTase activity, qHTS; Q9F4F7; 3.5% of 310,000 active; Potency, µM, for the others: largest response in the series, negative = inhibition, hits mostly inhibitors;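 note: the enzyme is Sfp with the accession as filed and its product quenches rhodamine fluorescence; potency is the fitted concentration of half-maximal effect; 0% = enzyme reaction without inhibitor and -100% = no enzyme wells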
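Reaction rates are the 30-min fluorescence difference (ex 525, em 598 nm) in wells containing 15 nM Sfp, 5 uM rhodamine-CoA and 12.5 uM BHQ-2-YbbR at pH 7.6 with 10 mM MgCl2.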
Tau fibril FP = inhibitors of human tau fibril formation | 0.39% of 280,000 active | K18 P301L tau heparin fibrillization, Alexa594 FP, 6 h | Potency, µM (highest dose often 57.7 µM), inactives show at the top dose activity, negative = inhibition, hits mostly inhibitors | P10636 | AID 1468; note: potency is the fitted concentration of half-maximal effect; nearly all actives have a fitted effect of over 55% in size
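Heparin (20 uM) drove fibril formation of recombinant tau K18 P301L, 15 uM unlabeled with 0.24 uM Alexa 594 label, for 6 hr at 37 C in 100 mM sodium acetate pH 7. Fluorescence polarization (555/632 nm) read 1 hr after 30 uM ThT.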
* = called active by the depositor; ? = inconclusive; . = no result shown; [ ] = dose if it differs, or a comment. Unless noted, calls come from the whole dose curve; as a rule, active = well fitted curve in the direction sought with a large enough effect; inconclusive = small, poorly fitted or top-dose-only effect, or another doubt; inactive = no such curve, though single readings can be large; an effect the other way counts as inactive or inconclusive. Unless noted, % is set by controls: 0 for no effect and ±100 for the full control effect.

SMILES	Tau fluor counter	Tau ThT inhib	G9a block	FBPA coupling cs	Sfp inh	Tau fibril FP
C=CCn1c(C(CCCC)CC(O)COCCC)n[nH]c1=S (centres undefined)	6.9%	6.0%	?	0.1	-17.3%	10.0%
COC(=O)c1[nH]c2cc(OC)c(OC)cc2c1/C=N/Nc1ccccc1	.	.	35.5µM*	0.4	-14.8%	.
CC(C)c1ccc(CNc2n[nH]c(-c3ccco3)n2)cc1	-5.9%	3.7%	-6.2%[59 µM]	.	.	8.4%
CC(C)(C)n1nnnc1C(c1cccnc1)N1CCN(c2ccccc2F)CC1 (centres undefined)	3.5%	-3.6%	-2.6%[59 µM]	1.5	18.9%	8.1%
CCCCn1c2c(c(=O)n(C)c1=O)C(CC(=O)OCC(=O)Nc1cccc(C(F)(F)F)c1)C(=O)N2 (centres undefined)	?	?	31.6µM*	9.5	13.7%	3.6%
O=C(c1cc2ccccc2cc1O)N1CCCC1	.	.	9.0%	-0.1	14.7%	.
O=C(CSc1ccc2nnc(-c3ccc(Cl)cc3)n2n1)N1CCCc2ccccc21	2.4%	2.6%	31.6µM*	-3.1	-6.0%	-1.9%
CCCCCn1cc2c(c1-c1ccccc1Br)c(=O)n(C)c(=O)n2C	-9.8%	?	-36.1%[59 µM]	.	.	2.5%
COCCN(C(=O)COC(=O)c1ccccc1Nc1ccccc1)c1c(N)n(Cc2ccccc2)c(=O)[nH]c1=O	.	.	14.1µM*	.	.	.
O=C1CCC=C1C(O)CCc1ccccc1 (centres undefined)	-5.7%	-1.5%	.	0.7	-13.1%	-5.0%
CCc1nnc(NC(=O)CSc2nc3c(cc2C#N)CCC3)s1	-15.7%	2µM*	-20.5%[12.7 µM]	2.1	-10.2%	0.0%
Cc1ccc(CCNC(=O)c2c3c(nc4ccccc24)C(=O)N(C2CCCCC2)C3)cc1	9.1%	-6.8%	4.4%[59 µM]	.	.	6.5%
Cc1cc(N2CCN(c3ccccc3)CC2)nc2ccccc12	.	.	33.4%	-2.1	4.7%	.
CCOC(=O)C1=C(C)Nc2sc(C(=O)c3ccc(C)cc3)c(N)c2C1c1ccc(C(=O)OC)cc1 (centres undefined)	?	12.9%	3.0%[59 µM]	-2.0	5.8%	12.0%
CCS(=O)(=O)N1CCc2cc(C(=O)NCc3ccc(Cl)cc3)ccc21	1.1%	0.3%	-45.7%[59 µM]	.	.	-3.8%
COc1ccc2oc(C(=O)Nc3nc4ccccc4[nH]3)c(C)c2c1	-11.2%	9.7%	7.7%[12.7 µM]	-5.6	?	-10.1%
CN(C(=O)Cn1cc(S(=O)(=O)Cc2ccccc2Cl)c2ccccc21)c1ccccc1	-27.4%	-12.5%	1.6%[59 µM]	.	.	-3.5%
O=C(CSc1n[nH]c(-c2ccccc2)n1)NC(=O)NCc1ccco1	-12.8%	-11.4%	50.1µM*	0.0	-8.3%	-2.6%
Cc1ccc(-c2cc3ncc(C#N)c(N)n3n2)cc1	-2.9%	8.6%	43.5%	0.0	-13.6%	-5.6%
CN(CC(=O)N1CC=C(c2ccccc2)CC1)S(=O)(=O)c1ccc2c(c1)c(=O)n(C)c(=O)n2C	-3.3%	-13.7%	44.7µM*	-1.3	-13.7%	8.1%
CCOc1ccc(/C=N/N(C)c2ccccc2)cc1OC	?	7.94µM*	50.1µM*	0.4	-10.6%	?
Cc1ccc(C(=O)/C=C/c2ccc3c(c2)OCCO3)c(O)c1	-23.2%	6.31µM*	39.8µM*	0.2	-27.5%	7.1%
N#CC1(NC(=O)CSc2n[nH]c(-c3ccccc3)n2)CCCCC1	.	.	8.91µM*	.	.	.
CCN1/C(=C2\C(=O)N(C)C(=S)N2C)C=Cc2cc(OC)ccc21	-9.4%	-17.9%	7.94µM*	-2.2	50.1µM*	-8.8%
CCC(CC)C(=O)N1CCc2cc(OC)c(OC)cc2C1COc1ccccc1OC (centres undefined)	-2.8%	-7.4%	-2.1%[59 µM]	.	.	5.1%
SMILES	Tau fluor counter	Tau ThT inhib	G9a block	FBPA coupling cs	Sfp inh	Tau fibril FP
O=C(COC(=O)c1cc([N+](=O)[O-])ccc1N1CCOCC1)NC1CCCCC1	.	.	-25.5%	.	.	.
Cc1oc(-c2ccc(C(=O)NC(C)c3ccccc3)cc2)nc1CS(=O)(=O)c1ccccc1 (centres undefined)	5.1%	14.1%	-23.0%[59 µM]	.	.	-15.3%
S=C(NCc1ccc(Cl)c(Cl)c1)Nc1ccc2c(c1)OCO2	15.8µM*[quencher]	?	-13.5%[59 µM]	2.3	0.9%	?
CCOC(=O)c1ccc(NC(=O)c2c(Cl)cc(C)nc2C)cc1	.	.	50.1µM*	-1.2	-13.1%	.
COc1ccc2c(C)cc(=S)[nH]c2c1	2.0%	-15.6%	39.8µM*	-1.7	?	-5.2%
O=C(NCCO)C(=O)NCC1OCCCN1S(=O)(=O)c1ccc2c(c1)OCCO2 (centres undefined)	.	.	26.8%	.	10.2%	.
O=C(NC12CC3CC(CC(C3)C1)C2)c1ccc(-c2ccc(Br)cc2)o1	-9.8%	-12.5%	11.2µM*	0.8	-20.5%	-8.9%
C[C@H](O)CO[C@H]1[C@H]2O[C@H]3[C@H](O)[C@@H](O)[C@@H](O[C@H]4[C@H](O)[C@@H](O)[C@@H](O[C@H]5[C@H](O)[C@@H](O)[C@@H](O[C@H]6[C@H](O)[C@@H](OC[C@H](C)O)[C@@H](O[C@H]7[C@H](O)[C@@H](OC[C@H](C)O)[C@@H](O[C@H]8[C@H](O)[C@@H](O)[C@@H](O[C@@H]([C@@H]1O)[C@@H](CO)O2)O[C@@H]8CO)O[C@@H]7CO)O[C@@H]6CO)O[C@@H]5CO)O[C@@H]4CO)O[C@@H]3CO	1.6%	3.8%	.	4.0	7.9%	5.2%
Cc1ccc(N=Nc2c(N)nn3c(C)cc(C)nc23)cc1	-14.2%	?	16.9%[59 µM]	-0.5	16.9%	0.3%
COc1cc(-c2nc3ccccn3c2/N=C/c2cc(OC)c(O)cc2Cl)ccc1O	?	14.1µM*	22.4µM*	-11.2	-16.9%	?
CC(NCc1ccc(S(N)(=O)=O)cc1)C(=O)N1CCc2ccccc21 (centres undefined)	-18.3%	.	3.9%	-0.9	4.0%	-8.0%
COc1cc(/C=N/Nc2ccccc2C(F)(F)F)ccc1O	?	?	.	-1.2	-5.2%	1.9%
O=C1S/C(=C\c2ccc(N3CCOCC3)o2)C(=O)N1c1ccccc1	-23.7%	11.2µM*	5.01µM*	-43.3*	3.98µM*	?
COc1ccccc1C(=O)Nc1nnc(S(=O)(=O)N2CCC(C)CC2)s1	.	.	79.4µM*	-5.4	5.0%	.
COc1cc(OC)cc(-c2nnc3n2N=C(c2ccc(OC)cc2OC)CS3)c1	.	.	.	-1.5	56.2µM*	.
CCOc1ccc(CNC2CCCc3ccccc32)cc1 (centres undefined)	6.0%	1.5%	11.2µM*	-0.4	-7.3%	-3.3%
COc1ccccc1CNCC(=O)Nc1ccc(N2CCOCC2)cc1	-7.4%	-14.8%	4.47µM*	-1.3	-8.4%	11.5%
COc1cc2nc(=S)n(CCCN3CCOCC3)c(N)c2cc1OC	4.7%	-0.8%	?	0.4	50.1µM*	6.7%
Cc1[nH]c2ccccc2c1C(c1ccncc1)N1CCN(c2ccccn2)CC1 (centres undefined)	?	?	22.4µM*	-1.7	?	-1.1%
O=C(CCCc1nc2ccccc2s1)Nc1nccs1	-9.2%	-17.7%	39.8µM*	-0.7	44.7µM*	4.2%
CN(C)c1ccc(CNC(=O)c2ccc(Cn3c(SCc4ccccc4)nc4cccnc43)cc2)cc1	?	?	10µM*	.	.	9.6%
